The text below walks through data of PubChem BioAssay.

Molecules are shown by their SMILES. Active and inactive are the calls of the source.

Assay [1] in a line: optical density shifts of acrAB sulA E. coli – strain DRC41, OD650, 48 h, E. coli filamentation inducer project, primary screen (AID 1152).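 Further: E. coli MC1000 strain DRC41 lacking acrAB efflux pump and sulA.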 The note with it: higher = more signal, called active from +8 up or from −8 down.
Assay [2] in a line: probe aLefty1 binding on compound microarray – biochemical, small-molecule microarray, 635/667 nm fluorescence, primary screen (AID 1153).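 Further: score merges spot fluorescence with signal-to-noise ratio from the scanned slide images.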 The note with it: higher = more signal.
A short description of assay [3]: plasmodial surface anion channel blockers, osmotic lysis – cell-based, P. falciparum Indochina, OD700, 1 h, primary screen (AID 1154). The note with it: P. falciparum Indochina infected RBC osmotic lysis, higher = more signal, called active from +8 up or from −8 down.
Assay [4] can be described thus: plasmodial surface anion channel blockers, osmotic lysis – cell-based, P. falciparum Indochina, OD700, 2 h, primary screen (AID 1155).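 Further: lysis reports solute entry through the parasite surface anion channel PSAC.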 Conditions: P. falciparum Indochina infected erythrocytes, higher = more signal, called active from +8 up or from −8 down.
The nature of assay [5]: changes in parasitized red cell lysis, either direction – P. falciparum Indochina, OD700, 3 h, PSAC antagonist project, primary screen (AID 1156). Conditions: P. falciparum-infected erythrocytes, osmotic lysis, higher = more signal, called active from +8 up or from −8 down.
Assay [6] in a line: plasmodial surface anion channel blockers, osmotic lysis – cell-based, P. falciparum Indochina, OD700, 18 h, primary screen (AID 1157). Conditions: P. falciparum Indochina infected erythrocytes, osmotic lysis OD700, 18 h; higher = more signal, called active from +8 up or from −8 down.
Assay [7] in a line: S6 kinase pathway phospho-S6 level changes – cell-based, A549, cytoblot, luminescence, serum-stimulated, primary screen (AID 1158).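 Further: serum-stimulated A549 lung adenocarcinoma cells; signal is phosphorylated S6 detected by cytoblot immunostaining with HRP secondary.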 The note with it: 5 h, higher = more signal.
For assay [8], the target named is NADPH oxidase 2 (Homo sapiens) (UniProt P04839). Kind of assay: compounds shifting NOX2 Amplex Red fluorescence – cell-based, HEK293-NOX2, PMA-stimulated, NOX inhibitor project, primary screen (AID 1159). Further: test concentration not given here. The note with it: 45 min, higher = more signal, called active from +8 up or from −8 down.
Sequence of NADPH oxidase 2 (Homo sapiens) (P04839 whole entry, looked up): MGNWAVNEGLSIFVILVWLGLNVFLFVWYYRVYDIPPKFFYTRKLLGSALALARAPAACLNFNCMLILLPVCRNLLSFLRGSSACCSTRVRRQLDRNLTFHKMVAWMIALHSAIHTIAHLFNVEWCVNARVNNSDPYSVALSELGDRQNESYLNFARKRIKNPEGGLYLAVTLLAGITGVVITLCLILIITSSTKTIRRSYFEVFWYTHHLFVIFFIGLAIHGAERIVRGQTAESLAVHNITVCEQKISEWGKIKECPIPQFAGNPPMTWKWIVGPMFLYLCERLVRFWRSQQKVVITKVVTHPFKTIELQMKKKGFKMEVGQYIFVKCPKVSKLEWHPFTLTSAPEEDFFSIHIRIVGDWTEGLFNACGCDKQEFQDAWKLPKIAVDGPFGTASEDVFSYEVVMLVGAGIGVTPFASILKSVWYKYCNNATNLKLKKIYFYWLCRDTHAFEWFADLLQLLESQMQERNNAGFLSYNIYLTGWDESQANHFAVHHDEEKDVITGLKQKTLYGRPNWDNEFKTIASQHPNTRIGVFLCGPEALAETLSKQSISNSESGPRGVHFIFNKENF
Assay [9] has as its target NADPH oxidase 4 (Homo sapiens) (UniProt Q9NPH5). Kind of assay: compounds shifting NOX4 Amplex Red fluorescence – cell-based, HEK293-NOX4, tetracycline-induced, NOX inhibitor project, primary screen (AID 1160). Conditions: HEK293-NOX4, Amplex Red H2O2 fluorescence, 45 min; higher = more signal, called active from +8 up or from −8 down.
Assay [10] has as its target NADPH oxidase 5 (Homo sapiens) (UniProt Q96PH1). Kind of assay: compounds shifting NOX5 Amplex Red fluorescence – cell-based, HEK293-NOX5, NOX inhibitor project, primary screen (AID 1161). Conditions: HEK293-NOX5, ionomycin, 45 min, higher = more signal.
The nature of assay [11]: compound effects on lung adenocarcinoma cell viability – A549, calcein-AM fluorescence, 48 h, basal, profiling panel (AID 1162). Further: test concentration not given here. Conditions: higher = more signal.
Assay [12] is described as follows: compound effects on differentiated 3T3-L1 adipocyte viability – cell-based, 3T3-L1 adipocytes, calcein-AM fluorescence, 48 h, basal, profiling panel (AID 1163). Further: test concentration not given here. The note with it: 3T3-L1 adipocytes viability, higher = more signal.
The nature of assay [13]: compound effects on hepatocellular carcinoma cell viability – HepG2, calcein-AM fluorescence, 48 h, basal, profiling panel (AID 1164). Further: test concentration not given here. Conditions: higher = more signal.
Assay [14] in a line: compound effects on multiple myeloma cell viability – MM1S, calcein-AM fluorescence, 48 h, basal, profiling panel (AID 1165).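 Further: viability of MM1S multiple myeloma cells under basal unstimulated conditions; test concentration not given here.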 The note with it: higher = more signal.
Assay [15] in a line: calcein-AM signal in unstimulated myeloma cells – cell-based, calcein-AM fluorescence, 48 h, PK04 Diversity Set, profiling panel (AID 1166).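 Further: cells grown under basal conditions without added stimulus; test concentration not given here.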 Conditions: RPMI8226 myeloma viability, higher = more signal.
Assay [16] can be described thus: JC-1 mitochondrial signal, unstimulated HepG2 cells – cell-based, JC-1 fluorescence, 24 h, 100 nL compound, profiling panel (AID 1167). Further: test concentration not given here. The note with it: HepG2 mitochondrial potential, higher = more signal.
Assay [17] is described as follows: JC-1 mitochondrial signal, unstimulated adipocytes – cell-based, JC-1 fluorescence, 3T3-L1 adipocytes, 24 h, 100 nL compound, profiling panel (AID 1168). Further: test concentration not given here. The note with it: JC-1 mitochondrial fluorescence, higher = more signal, called active from +8 up or from −8 down.
Assay [18] in a line: JC-1 mitochondrial signal, unstimulated myeloma cells – cell-based, JC-1 fluorescence, RPMI8226, 24 h, 100 nL compound, profiling panel (AID 1169). Further: test concentration not given here. The note with it: JC-1 mitochondrial potential fluorescence, higher = more signal.
Assay [19] can be described thus: JC-1 mitochondrial signal, unstimulated MM1S myeloma – cell-based, JC-1 fluorescence, 24 h, 100 nL compound, profiling panel (AID 1170). Further: test concentration not given here. The note with it: MM1S mitochondrial potential, higher = more signal.
Assay [20] is described as follows: resazurin metabolic signal in A549 cells – cell-based, resazurin fluorescence, 24 h, PK04 Diversity Set, profiling panel (AID 1171). Further: test concentration not given here. Conditions: A549 viability, higher = more signal, called active from +8 up or from −8 down. On the technique in general: The colour change of resazurin is a common sign of viable cells or microbes.

Sequence of NADPH oxidase 4 (Homo sapiens) (Q9NPH5 whole entry, looked up): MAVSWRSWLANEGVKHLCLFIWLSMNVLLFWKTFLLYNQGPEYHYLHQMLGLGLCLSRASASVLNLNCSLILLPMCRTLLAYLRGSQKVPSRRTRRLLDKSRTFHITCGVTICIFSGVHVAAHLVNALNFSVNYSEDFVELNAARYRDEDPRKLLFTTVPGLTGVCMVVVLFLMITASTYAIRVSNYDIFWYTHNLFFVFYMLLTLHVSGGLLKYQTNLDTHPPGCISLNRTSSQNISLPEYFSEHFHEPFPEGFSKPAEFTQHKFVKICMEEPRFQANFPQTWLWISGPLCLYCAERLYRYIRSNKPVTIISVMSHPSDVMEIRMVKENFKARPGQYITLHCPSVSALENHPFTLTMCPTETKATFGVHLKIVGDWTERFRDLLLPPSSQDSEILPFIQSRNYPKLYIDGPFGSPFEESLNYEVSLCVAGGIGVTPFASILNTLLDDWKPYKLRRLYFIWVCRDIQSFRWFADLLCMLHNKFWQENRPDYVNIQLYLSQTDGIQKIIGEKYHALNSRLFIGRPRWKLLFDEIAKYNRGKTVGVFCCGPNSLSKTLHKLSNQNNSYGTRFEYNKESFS
Sequence of NADPH oxidase 5 (Homo sapiens) (Q96PH1 whole entry, looked up): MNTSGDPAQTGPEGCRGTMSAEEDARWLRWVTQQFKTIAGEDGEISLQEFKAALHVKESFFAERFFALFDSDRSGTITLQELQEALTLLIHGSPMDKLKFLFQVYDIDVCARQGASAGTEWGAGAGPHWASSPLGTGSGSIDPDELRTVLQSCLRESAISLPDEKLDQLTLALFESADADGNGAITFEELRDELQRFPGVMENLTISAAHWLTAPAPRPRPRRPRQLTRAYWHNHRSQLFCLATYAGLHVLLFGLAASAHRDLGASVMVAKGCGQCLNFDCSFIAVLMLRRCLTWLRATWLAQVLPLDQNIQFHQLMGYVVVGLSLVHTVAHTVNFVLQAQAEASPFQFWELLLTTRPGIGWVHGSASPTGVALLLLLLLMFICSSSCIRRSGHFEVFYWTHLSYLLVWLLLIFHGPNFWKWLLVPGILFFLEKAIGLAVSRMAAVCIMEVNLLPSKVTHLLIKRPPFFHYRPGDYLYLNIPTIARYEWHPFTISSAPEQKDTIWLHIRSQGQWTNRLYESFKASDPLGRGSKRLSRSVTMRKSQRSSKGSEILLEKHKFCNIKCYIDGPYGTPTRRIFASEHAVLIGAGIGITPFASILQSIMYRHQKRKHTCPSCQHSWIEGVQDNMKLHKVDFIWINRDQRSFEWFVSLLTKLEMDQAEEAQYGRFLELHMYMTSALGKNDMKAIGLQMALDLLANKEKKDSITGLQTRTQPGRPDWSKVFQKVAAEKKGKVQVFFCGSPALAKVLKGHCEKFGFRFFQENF

With `C=CCC(OC(C)=O)[C@@H]1[C@@H](N(Cc2cc3ccccc3o2)C(=O)Cc2ccc(F)cc2)c2cc(OCCCO)ccc2N1C(=O)Cc1ccc2ccccc2c1` (stereo not given in full), the z-score in [1] is -1.06 (inactive); in [3] it was 1.23 (inactive); in assay [4] it was 0.62 (inactive); in [5], -0.621 (inactive); in assay [6], 0.184 (inactive); in assay [7] it was -0.213. The z-score in assay [8] is 0.682 (inactive); in assay [9], 0.88 (inactive); in [10], 1.86; in [11], 0.181; in assay [12], -0.136; in [13], 0.766. Besides, the z-score in [14] was -0.082; in assay [15] it was -0.759; in assay [16] it was 1.22; in assay [17], -0.683 (inactive); in [18], -0.311; in [19] it was 1.19. Moreover, the z-score in assay [20] was 0.0336 (inactive). The compound further registered a composite z-score in assay [2] of 0.051.
`COCCOC(=O)N1C(=O)[C@@]2(c3cc(C#CCC(C(=O)OC)C(=O)OC)ccc31)[C@H](c1ccc(OCCO)cc1)N1[C@H](c3ccccc3)[C@H](c3ccccc3)OC(=O)[C@H]1[C@@H]2C(=O)N1CCc2cc(OC)c(OC)cc2C1`: the z-score in [1] was -0.0746 (inactive); in assay [3], 6.85 (inactive); in assay [4], 2.56 (inactive); in [5] it was 0.324 (inactive); in [6], 1.78 (inactive); in [7], -0.215. Besides, the z-score in assay [8] is 2.22 (inactive); in assay [9], 1.17 (inactive); in assay [10], 1.29; in assay [11], 1.05; in assay [12], -0.0617; in [13] it was 0.0859. Besides, the z-score was -1.04 in assay [14]; -0.467 in [15]; 0.363 in assay [16]; 1.37 (inactive) in [17]; -0.262 in assay [18]; -1.21 in assay [19]. In addition, the z-score in assay [20] was 0.0243 (inactive). Moreover, the composite z-score in [2] amounted to 0.269.
Take `CC(C)C(O)C1C=CC2C(=O)N(c3ccccc3)C(=O)C2N1Nc1ccccc1` (stereo not given): the z-score in assay [1] was -0.471 (inactive); in assay [3], 1.2 (inactive); in assay [4], -0.4 (inactive); in assay [5] it was 1.33 (inactive); in [6], -0.741 (inactive); in assay [7] it was 0.325. In addition, the z-score is -3.32 (inactive) in assay [8]; -4.05 (inactive) in assay [9]; -6.43 in assay [10]; -1.17 in [11]; -0.68 in assay [12]; -0.917 in assay [13]. In addition, the z-score is -0.528 in [14]; -1.03 in assay [15]; -1.6 in assay [16]; -0.855 (inactive) in assay [17]; 0.0949 in [18]; -1.35 in [19]. The z-score in assay [20] was 0.184 (inactive). The compound further showed a composite z-score in [2] of -0.0163.
As to `CC(C)(C)OC(=O)COc1cccc(C(=O)CCN2CCOCC2)c1`, the z-score is 0.922 (inactive) in assay [1]; 6.63 (inactive) in assay [3]; 1.21 (inactive) in assay [4]; -0.481 (inactive) in [5]; 0.548 (inactive) in assay [6]; 0.202 in assay [7]. The z-score in [8] was -5.78 (inactive); in assay [9], 1.09 (inactive); in assay [10], 2.12; in assay [11], 1.06; in [12], 0.477; in assay [13], -0.0751. Besides, the z-score in [14] is -3.27; in [15], -4.4; in [16], -1.01; in [17] it was -0.0351 (inactive); in assay [18] it was -0.885; in assay [19] it was -2.04. The z-score in assay [20] is 1.5 (inactive). Also, the composite z-score in assay [2] amounted to 0.265.
As for `COC(=O)[C@@]1(Cc2ccc(F)cc2)[C@H]2c3cc(C(=O)N(C)C)n(Cc4ccc(OC(F)(F)F)cc4)c3C[C@H]2CN1C(=O)c1ccccc1`, the z-score in assay [1] is -1.4 (inactive); in [3], -0.0341 (inactive); in assay [4], 0.673 (inactive); in assay [5] it was -0.0751 (inactive); in assay [6] it was 0.692 (inactive); in [7], -0.139. For the same compound, the z-score in assay [8] is 0.195 (inactive); in assay [9] it was -0.44 (inactive); in assay [10], 0.205; in assay [11], -0.524; in [12], -0.859; in assay [13] it was -0.51. Further, the z-score in assay [14] is -0.225; in assay [15], 0.218; in assay [16], -0.0759; in [17] it was -0.392 (inactive); in [18] it was -0.0137; in assay [19], -0.276. The z-score in assay [20] is -0.914 (inactive). The composite z-score in assay [2] came to 0.651.
